From PubChem
Only some compounds are listed: those with a hit (about 10% of all), similar ones and a draw of the others.
CtBP-E1A blk = inhibitors of CtBP/E1A interaction. activity change, % (no concentration beside the values). AlphaScreen GST-E1A/His-CtBP binding, 1536-well; active compounds read low. actives 0.49% (n = 340,000); in the data active = activity change below about -65%; inconclusive = mostly about -30% to -63%; note: % is set by controls: 0 for no effect and ±100 for the full control effect
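Steps: dispense buffer (Tris pH 8.0, NaCl 300 mM, TCEP 1 mM, BSA, Tween 20); add 5X protein mix (GST-E1A, His-CtBP, 125 nM each); pin 23 nL compound; 2 h at 37 °C, dark; add 5X beads (50 ug/mL); 1 h; read.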
BAZ2B inh = blocks human BAZ2B. AlphaScreen BAZ2B-H3K14Ac peptide displacement. actives 4.4% (n = 360,000). Potency, µM (highest dose often 114 µM), without a hit: at the highest dose activity change, negative = inhibition, actives largely listed as inhibitors; note: potency is the fitted concentration of half-maximal effect; % is set by controls: 0 for no effect and ±100 for the full control effect; nearly all actives have a fitted effect of over 60% in size
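In this displacement format the biotinylated H3(5-23) peptide acetylated at Lys14 serves as ligand at 50 nM, with BAZ2B at 50 nM in PBS pH 7.4 containing 0.01% Tween-20. Donor and acceptor beads are 10 ug/mL final.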
JMJD2A Tudor = inhibitors of human JMJD2A Tudor domain; O75164; AlphaScreen JMJD2A-Tudor / H3K4me3 peptide binding; Potency, µM (highest dose often 114 µM), for inactives: top-dose activity change, negative = inhibition, hits mostly inhibitors; actives 4.4% (n = 390,000); AID 504339; note: potency is the fitted concentration of half-maximal effect; % is set by controls: 0 for no effect and ±100 for the full control effect; nearly all actives have a fitted effect of over 50% in size
HP1b chromo inh = HP1-beta chromodomain-methylated histone interaction inhibition; P83916; AlphaScreen HP1-beta / biotin-H3K9me3 peptide binding; actives 0.56% (n = 390,000); Potency, µM (titrated, usually from 114 µM), for the others: top-dose activity change, negative = inhibition, hits mostly inhibitors; note: potency is the fitted concentration of half-maximal effect; nearly all actives have a fitted effect of over 70% in size
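Compound inhibition of the preformed complex between 50 nM HP1-beta and 50 nM biotinylated H3K9me3 peptide was read by AlphaScreen. Buffer was PBS pH 7.4 with 0.01% Tween-20. Incubations ran 30 min at room temperature, with 10 ug/mL donor/acceptor beads.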
G9a block = blocks human histone lysine methyltransferase G9a | Q96KQ7 | G9a H3K9 monomethylation, AlphaScreen, 2 h | Potency, µM (titrated, usually from 102 µM), for inactives: top-dose activity, negative = inhibition, usual class: inhibitors | actives 8.8% (n = 350,000) | AID 504332; note: potency is the fitted concentration of half-maximal effect; % is set by controls: 0 for no effect and ±100 for the full control effect; nearly all actives have a fitted effect of over 75% in size
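Compounds were preincubated with 20 nM G9a for 15 min, after which biotinylated H3K9 peptide (500 nM) and SAM (20 uM) started a 2 h room-temperature reaction. Monomethylated product was quantified by antibody-based AlphaScreen chemiluminescence.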
Six1-Eya2 blk = inhibitors of human Six1/Eya2 interaction | Q15475+O00167 | AlphaScreen GST-Six1/His-Eya2 binding, biochemical; active compounds read low | activity change, % (test concentration not listed) | actives 0.56% (n = 360,000) | AID 651725; in the data active = activity change below about -65%; inconclusive = mostly about -30% to -63%; note: % is set by controls: 0 for no effect and ±100 for the full control effect
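AlphaScreen with GST-Six1 and His-Eya2 (5X mix: 250 nM and 500 nM), glutathione donor and nickel acceptor beads; buffer 50 mM Tris pH 8.0, 300 mM NaCl, 1 mM TCEP; 1 h at 37 C in the dark.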
* hit, by the source's call; ? = inconclusive; . = no result given; ! = repeats disagree; [ ] = dose if it differs, or a comment. Unless noted, calls come from the whole dose curve; as a rule, active = well fitted inhibition curve with a large enough effect; inconclusive = small, poorly fitted or top-dose-only effect; inactive = no such curve, though single readings can be large or run the other way.

SMILES	CtBP-E1A blk	BAZ2B inh	JMJD2A Tudor	HP1b chromo inh	G9a block	Six1-Eya2 blk
COc1cccc(OCc2nc3ccccc3n2CCOc2ccc(C)cc2)c1	.	24%	24%	84%	4%[59 µM]	.
O=C(COc1ccc(-c2ccccc2)cc1)N1CCCC1	.	?	-9%	22%	35µM*	-2
CCOC(=O)N1CCN(c2nc(C)c3c(n2)CC(C)CC3=O)CC1 (stereo not drawn)	3	-7%	-30%	15%	3%	2
O=[N+]([O-])c1ccc(N=Nc2ccc(O)cc2O)cc1	5	32µM*	-8%	15%	40µM*	4
CC(C)(C)c1csc(NC(=O)Cc2cccs2)n1	8	50µM*	-11%	20%	50µM*	-1
Nc1ccc(OCCCc2c(N)nc(N)nc2N)cc1	.	-35%	56µM*	1%	?	-12
CC(C)Cc1nnc(NC(=O)c2cc(-c3ccccc3)nc3ccccc23)s1	-5	5%[57.1 µM]	-5%	?	-46%	2
COc1ccc(N(Cc2cc(=O)[nH]c3ccccc23)C(=O)C(C)C)cc1	.	-9%	-9%	23%	-9%	2
O=C(CCc1ccco1)CCc1ccco1	0	.	56µM*	?	.	-11
COc1ccc(C2=C(N3CCN(c4cccc(C)c4)C(C)C3)c3ccccc3C2=O)cc1 (stereo not drawn)	.	4.5µM*	7.1µM*	?	5µM*	.
O=C(O)[C@H]1NCCC[C@H]1C(=O)O	.	.	.	.	6.7µM*!	.
CCN1CCN(C(c2cc(OC)c(OC)c(OC)c2)c2nnnn2C(C)C)CC1 (stereo not drawn)	12	50µM*	-27%	39%	?	8
Cc1cc(C)c2c(=O)cc(CSCC(=O)Nc3ccccc3Cl)[nH]c2c1	.	0%	-8%	28%[57 µM]	1%[59 µM]	.
Cc1ccc(-n2c(CC#N)n[nH]c2=S)c(C)c1	5	-18%	20µM*	39%	22µM*	5
CCCc1oc(C(=O)O)cc1CN	50	?	-19%	39%	?	25
Cc1sc(-n2c(C)cc(/C=N/n3cnnc3)c2C)c(C#N)c1C	3	?	?	-36%	8.9µM*	-4
CCCc1cc2c(=O)n(NC(=O)c3nn(C)cc3[N+](=O)[O-])c(C)nc2s1	-13	9%	-33%	19%	14%[59 µM]	0
Cc1cc(C(=O)NNC(=S)Nc2ccccc2)nn1C	.	3%	-13%[11.4 µM]	80%	32µM*	-19
c1csc(C2Nc3cccc4cccc(c34)N2)c1	-9	?	-30%	?	?	-7
CCC(=O)N1CCC1(C)C(=O)Nc1cc(-c2ccccc2)nn1C (stereo not drawn)	8	.	.	.	.	9
CC(C)CCC1(CCO)C(=O)N=C(N)NC1=O (stereo not drawn)	11	.	-1%	27%	.	6
COC(=O)C1=C(C)N(c2ccc(F)cc2)/C(=C/c2ccc(O)cc2)C1=O	5	-14%	-2%	32%	-9%[59 µM]	-3
Fc1ccc(Nc2c(-c3ccco3)nc3ccccn23)cc1	-4	45µM*	?	-28%	?	-11
Cc1cc(/C=C\c2nc(O)c([N+](=O)[O-])c(=O)[nH]2)c(C)n1-c1ccccc1	4	45µM*	56µM*	?	50µM*	0
O=C(COC(=O)Cc1ccc(S(=O)(=O)N2CCCCC2)s1)Nc1ccc2c(c1)OCO2	-1	.	-27%	3%	22µM*	-4
SMILES	CtBP-E1A blk	BAZ2B inh	JMJD2A Tudor	HP1b chromo inh	G9a block	Six1-Eya2 blk
CCOc1ccc(C2C(C(=O)c3ccc(C)o3)=C(O)C(=O)N2c2cc(C)on2)cc1OC (stereo not drawn)	2	-26%[57.1 µM]	-34%	11%	50µM*	-2
COc1cccc(-c2nc(S(=O)(=O)c3ccccc3)c(NCc3ccccc3)o2)c1	.	-23%	-18%	22%	-42%[59 µM]	.
COc1cc2sc3ccc(C#CC4(O)CCCCC4)cc3c(=O)c2cc1OC	-3	.	3%	43%	.	5
CCOC(=O)Cn1c(=O)cc(C)c2ccccc21	.	-1%	13µM*	?	13%[59 µM]	-3
Cc1ccsc1/C=N/Nc1ccc(F)cc1F	-12	?	-34%	-29%	1.3µM*	-21
CCN(CC)C(=O)NC1CC2CCCC(C1)N2Cc1ccccc1 (stereo not drawn)	-3	5%	-4%[57.1 µM]	-11%	2.8µM*	-2
CC(C)Oc1ccc(CNC(=O)c2cccc(NC(=O)N3CCSc4ncccc43)c2)cc1	.	-15%	-15%	32%	-27%[59 µM]	.
O=c1[nH]cnc2c1ncn2C1OC(CO)C(O)C1O (stereo not drawn)	-18	.	-8%	3%	23%[59 µM]	8
Cc1cccc(NC(=O)CCC2CCN(C(=O)C3CC=CCC3)CC2)c1 (stereo not drawn)	-4	-1%	-5%	-2%	.	2
COc1ccc(-n2ncc3c(NCCC4=CCCCC4)ncnc32)cc1	.	3%	-20%	22%	-30%[59 µM]	.
O=C1NC(=Nc2ccccc2Cl)S/C1=C\c1cccc([N+](=O)[O-])c1O	-7	11µM*	40µM*	?	8.9µM*	-21
Cc1cc(N2CCCC2=O)ccc1S(=O)(=O)NC1CCCCC1	5	-2%	-9%	-7%	-3%	7
CCOC(=O)c1c(C)[nH]c(C)c1C(=O)CSc1nnc(-c2ccncc2)n1C	2	-8%	?	29%	?	2
CN(CC(=O)Nc1n[nH]c(=S)s1)S(=O)(=O)c1cccc2cccnc12	.	?	3.5µM*	?	1.6µM*	-2
COc1ccc(C2C=C(c3ccccc3)Nc3nnnn32)cc1 (stereo not drawn)	10	-1%	-16%	31%	50µM*	2
O=C(Nc1nc(-c2cc(F)ccc2F)cs1)c1ccccn1	-6	0%	20%	58%	31%	-15
CCOC(=O)c1c(-c2ccc(OC)cc2)csc1NC(=O)CCN1C(=O)c2ccccc2C1=O	-5	-18%	-33%	-32%	?	-7
Cc1cccc(-n2c(SCC(=O)Nc3nonc3C)nnc2-c2ccoc2C)c1	-2	-37%	-26%	4%	-31%[59 µM]	-4
Cc1ccc(C(=O)NC(C)c2ccc(F)cc2)cc1 (stereo not drawn)	4	0%	-15%	27%	-5%[59 µM]	3
Cc1cccc(C(=O)Nc2ccc(N3CC=C(c4ccccc4C)CC3)c(C(=O)O)c2)c1	.	45µM*	?	-7%	?	.
